Screening data deposited in PubChem BioAssay by National Center for Advancing Translational Sciences (NCATS).
Rows were chosen to be rich in hits. Some 8.1% of all compounds tested hit in one or more screens of this group.
Sfp PPTase inh = Sfp phosphopantetheinyl transferase inhibition; 310,000 compounds, 3.5% hits; Q9F4F7; Biochemical Sfp PPTase activity, qHTS; Potency, µM, actives largely listed as inhibitors;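 note: the enzyme is Sfp with the accession as filed and its product quenches rhodamine fluorescence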
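Fluorescence-quenching assay: 15 nM Sfp-PPTase preincubated 15 min at room temperature with compound, then 5 uM rhodamine-CoA and 12.5 uM BHQ-2-labelled YbbR peptide added. Fluorescence (ex 525/em 598 nm) read at start and after 30 min; difference gives rate.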
Epigenetic derep = regulators of epigenetic silencing causing reporter derepression in mouse cells | murine LDR cells, GFP reporter derepression, 30 h | Potency, µM (top dose mostly 53.9 µM), actives largely listed as activators | 280,000 compounds, 0.2% hits; note: nearly all actives have a fitted effect of over 60% in size
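In this reporter-derepression format, murine cells bearing a silenced integrated CMV-GFP locus incubate with test compound (30 h, 37 C), then are washed and imaged; fluorescent objects of 20–120 um count as induced cells.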
VP16 counter = inhibits Gal4-VP16 luciferase reporter, ROR gamma counter-screen; Drosophila S2 Gal4-VP16 UAS-luciferase, luminescence, 20 h; Potency, µM (highest dose often 53.6 µM), actives largely listed as inhibitors; AID 2546; 310,000 compounds, 3.5% hits;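 note: Gal4-VP16 expression switched on by copper sulfate through the metallothionein promoter; nearly all actives have a fitted effect of over 50% in size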
PINK1 modulator = modulators of PINK1 expression; PINK1 immunofluorescence, high-content cytometry, 24 h; Potency, µM (titrated, usually from 76.6 µM), hits mostly activators; 410,000 compounds, 0.2% hits; AID 624263; active = well fitted activation curve with a large enough effect; inconclusive = small, poorly fitted or top-dose-only effect; cell line not stated here; note: nearly all actives have a fitted effect of over 65% in size
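A stable cell line was treated with compounds at 5 concentrations for 24 hours, with CCCP as control. PINK1 levels and mitochondrial localization were measured by immunofluorescence with mitochondrial, cell and nuclear markers after fixation, read by laser-scanning cytometry.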
RORg inh = inhibitors of mouse ROR gamma transcriptional activity; Potency, µM (series often up to 53.6 µM), usual class: inhibitors; 310,000 compounds, 5.4% hits; Drosophila S2 Gal4-RORgamma UAS-luciferase reporter, 20 h; note: nearly all actives have a fitted effect of over 60% in size
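Stably transfected Drosophila Schneider cells are the test system, with ROR gamma fused to Gal4 and luciferase under UAS control; luminescence is read after 20 hr of 700 uM copper sulfate induction at ambient temperature.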
ClpP mod = qHTS Assay for Activators of ClpP; Potency, µM (doses to about 57.5 µM); 340,000 compounds, 1.9% hits; purified B. subtilis ClpP, FRET peptide cleavage, 20 min; ATP-dependent Clp protease proteolytic subunit (Bacillus subtilis (strain 168)), P80244; active = well fitted falling curve with a large enough effect; inconclusive = small, poorly fitted or top-dose-only effect; inactive = no such curve, though single readings can be large or run the other way; note: the source files actives as falling curves though it sought activators and does not explain the sign; nearly all actives have a fitted effect of over 65% in size
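Buffer: 100 mM Tris/HCl pH8, 100 mM KCl, 0.05% low protease BSA, 2.5% glycerol, 0.01% Tween-20. ClpP 10 microg/mL final; 20 min RT; delta FRET normalized to ADEP and DMSO controls.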
Hits are given with their value; n = inactive; u = inconclusive; x = not tested or not shown; [ ] = remark or other dose. Unless noted, calls come from the whole dose curve; as a rule, active = well fitted curve in the direction sought with a large enough effect; inconclusive = small, poorly fitted or top-dose-only effect, or another doubt; inactive = no such curve, though single readings can be large; an effect the other way counts as inactive or inconclusive.

SMILES	Sfp PPTase inh	Epigenetic derep	VP16 counter	PINK1 modulator	RORg inh	ClpP mod
CCOC(=O)c1cc(S(=O)(=O)Nc2cc(F)ccc2C)[nH]n1	x	n	x	n	x	n
Cn1c(OCc2cccnc2)nc2c1c(=O)n(Cc1ccc(Br)cc1)c(=O)n2C	n	n	u	n	3.5µM	n
Cc1ccc(S(=O)(=O)c2ncccc2[N+](=O)[O-])cc1	n	x	5.6µM	n	5.6µM	n
O=C(NC(=S)Nc1ccccc1C(=O)O)c1ccc2ccccc2c1	44.7µM	n	n	n	n	x
O=C1c2c(O)ccc([N+](=O)[O-])c2C(=O)c2c([N+](=O)[O-])ccc(O)c21	x	x	11µM	x	6.3µM	x
CCN(CC)C(=O)c1cc(-c2ccccc2OC)on1	n	n	n	n	n	25µM
Cc1cc2cc(CNC(=O)C3CC3)ccc2n1C	n	n	n	n	n	n
Cc1ccc(C2C3CN(C(C)C)CC=C3C(C#N)=C(N)C2(C#N)C#N)cc1 (stereo not drawn)	n	n	n	25µM	n	20µM
COc1ccc(N2CC(NC(=O)c3ccc4c(c3)OCO4)CC2=O)cc1 (stereo not drawn)	x	n	x	n	x	n
CC1N=C2c3ccccc3N=C(SCC(=O)NCCc3ccccc3)N2C1=O (stereo not drawn)	x	n	x	n	x	n
CCC(C)c1ccc(C(CC)NC(=O)C2CCCO2)cc1 (stereo not drawn)	n	x	u	n	u	n
CCOc1ccc(-c2cc(C(=O)NCc3ccc(C)cc3)c3ccccc3n2)cc1	x	n	x	n	x	u
CCOc1cccc(-c2c(C(=O)N/N=C/c3ccsc3)nnn2-c2nonc2N)c1	n	x	25µM	n	11µM	n
CCOc1ccc(N=C2NC(=O)S/C2=C\c2ccc(N(C)C)cc2)cc1	n	7.9µM	n	u	n	n
CC(=O)c1ccc(F)c(-c2cc(C)cc3c2OC(CNC(=O)C2CCCCN2C)C3)c1 (stereo not drawn)	x	x	x	n	x	x
O=C(O)c1ccccc1NC(=S)NC(=O)c1sc2ccccc2c1Cl	45µM	n	n	n	n	n
O=c1c(N2CCN(c3ccccc3)CC2)csc2ccc(Cl)cc12	x	n	x	n	x	u
CN(CC(=O)O)c1ccc(C=O)cc1	x	x	x	x	x	n
CCOC(=O)c1c(NC(=O)c2cc(C(C)C)on2)sc(C)c1C	x	n	x	n	x	n
NS(=O)(=O)c1ccc(CCNCc2cc(Br)ccc2OCc2ccccc2)cc1	n	n	16µM	n	u	n
[O-]/C(=C(\C(=S)NCc1ccccc1)[n+]1ccccc1)c1ccc(Cl)cc1	n	n	n	n	u	x
CCC(=O)NC(=S)Nc1ccc(OC)cc1OC	n	n	u	n	11µM	n
O=C(NCC1(N2CCCCC2)CCCCC1)C1CC(=O)N(c2ccc3c(c2)OCCO3)C1 (stereo not drawn)	n	n	n	n	n	8.91µM
C=CCn1c(COc2ccc(Cl)cc2)nnc1SCC(=O)NCC(=O)OCC	n	n	u	n	11.2µM	n
N#Cc1ccc(-c2ccc(C3Nc4ccccc4C(=O)N3O)o2)cc1 (stereo not drawn)	x	x	x	n	x	x
SMILES	Sfp PPTase inh	Epigenetic derep	VP16 counter	PINK1 modulator	RORg inh	ClpP mod
O=C(Nc1ccc(F)cc1F)c1cc2ccccc2oc1=O	n	x	n	n	n	n
COc1ccc(-c2c(C)nc3c(-c4ccsc4)cnn3c2N)cc1	n	x	u	n	n	n
COc1cccc(=O)c2c(C)n(-c3ccc(C(=O)O)cc3)c(C)c12	4.5µM	n	n	n	n	x
COc1ccccc1N1CCN(C(=O)c2cc3ccc4ccc(C)[nH]c4c3n2)CC1	x	n	x	n	x	n
Cn1nc(-c2ccc(F)cc2)nc2c(=O)n(C)c(=O)nc1-2	x	x	x	n	x	n
COc1ccc(/C=C/c2cc(-c3ccc(C)cc3)o[n+]2C)cc1	n	n	12.6µM	u	u	u
Cc1c(C)n(Cc2ccccc2)c2ccc(C(=O)NCc3ccco3)cc12	x	n	x	n	x	n
CCc1nc(-c2ccccc2)c2ccccn12	28.2µM	n	n	n	n	x
CCCSc1ncc(Cl)c(C(=O)NCc2ccc(OC)cc2)n1	x	n	x	n	x	n
Cc1cc(C)n(-c2ncnc3sc(C)c(C)c23)n1	n	n	n[0.365 µM]	n	n	32µM
N#Cc1c(C(F)(F)F)cc(-c2cccs2)nc1SCC(=O)Nc1ccc(Cl)cc1	x	10µM	x	n	x	n
Cc1ccc(C)c(N2CCN(C(=O)C(CC(C)C)NS(=O)(=O)c3ccc4nc(C)sc4c3)CC2)c1 (stereo not drawn)	x	n	x	n	x	n
COc1ccc(-c2cc(C(F)(F)F)nc(SCC(=O)NC(C)c3ccccc3)n2)cc1 (stereo not drawn)	x	n	x	n	x	n
CCn1c(SCc2ccc(C(=O)OC)o2)nc2sc3c(c2c1=O)CCCC3	35.5µM	n	u	n	n	n
Cc1nc(NCc2c(F)cccc2F)sc1-c1ccn(CCN2CCOCC2)n1	x	x	x	n	x	x
Cc1ccc(-c2ccc(/C=N/NC(N)=S)o2)cc1	20µM	u	2.5µM	n	0.56µM	x
CC(C)C[C@H](NC(=O)c1nc[nH]c1C(=O)NC1CCN(C(=O)OC(C)(C)C)CC1)C(=O)OCc1ccccc1	n	u	u	n	n	n
CCOC(=O)c1ccccc1NC(=O)Cn1c(=O)n(Cc2nc(C)no2)c(=O)c2ccccc21	x	n	x	n	x	n
CC(C)(C)C(=O)Nc1ccc(-c2cn3ccsc3n2)cc1	n	n	4.5µM	n	4.5µM	n
